Hit rate of the full screen: of about 48,000 compounds, about 13,000 (27%) showed an effect of 50% or more. This is one part of the list.
Test system: Wolbachia pipientis
Test: Anti-Wolbachia Cell-Based Screen
Format: functional
Parameters: scale not given: in the data most compounds retested in dose-response had high values
Conditions: 5 µM

SMILES | Percent Effect [%]
N#Cc1cccc(S(=O)(=O)NC2CCN(Cc3ccccc3)C2=O)c1 (centres undefined) | -3.444
CC(C)N(C)Cc1cn2c(n1)CN(C(=O)Cc1ccsc1)CC2.O=C(O)C(F)(F)F | -0.9088
CNC(=O)c1cccnc1NCCOc1ccc(CC#N)cc1 | 4.731
Cc1nc(C(C)C)sc1C(=O)N(C)Cc1cnn(C)c1 | -3.073
Cn1cc(C(=O)Nc2ccnc(Oc3ccccc3)c2)ccc1=O | -17.65
COc1ccc(-c2nccn2CCN2CCCCC2)c(OC)c1OC | -1.363
COCC(=O)NCCC(=O)N1CCN(S(=O)(=O)c2cccc(Br)c2)CC1 | 2.832
CC(C)Nc1ncc(-c2ccncc2)c([C@@H]2CCCO2)n1 | 174
Cc1cc(C)n(CC2CCCN2Cc2cccc(C#N)c2)n1 (centres undefined) | -4.614
CC(=O)c1ccc(NC(=O)c2ccc3c(c2)C2(CCCCC2)CN3)cc1.O=C(O)C(F)(F)F | 13.81
NC(=O)C1(CCCc2ccncc2)CCCN1 (centres undefined) | 96.03
CCN(CC)C(=O)c1ccc(Cl)c(NC(=O)c2cc(C(C)C)on2)c1 | 105.3
O=C(NCCCNC(=O)c1ccccc1)Nc1ccc(F)cc1F | 98.16
Cc1cnn(CC2CCCN2C(=O)c2cc3ccccc3c(=O)[nH]2)c1 (centres undefined) | 122.8
CC(=O)N1CCC(c2ccnc(Nc3ccc(C)cn3)n2)C1 (centres undefined) | 111.1
COCc1ncc(CN2CC(Oc3c(C)cccc3C)C2)cn1 | 2.359
O=C(NCC(O)c1ccc(F)cc1F)c1ccccc1F (centres undefined) | 15.04
Cn1nc(CNC(=O)C2CCCCC2)cc1C1CC1 | 119.6
COc1ccc(C(C)NCCc2ccc(NC(C)=O)cc2)cc1F (centres undefined) | 98.08
CC(C)CCN1CCC2(CCCN(c3nncs3)C2)C1.O=C(O)C(F)(F)F (centres undefined) | -9.122
CN(C(=O)c1ccccn1)c1nc2c(s1)CCc1c-2cnn1C | -10.1
CCOCCN1CCc2cncnc2C1 | 24.85

SMILES | Percent Effect [%]
CC(C)C(C)NC(=O)Nc1ccccc1CN1CCOCC1 (centres undefined) | -2.62
Cc1ccccc1N1CCN(C(=O)c2cscn2)C(C)C1 (centres undefined) | 6.365
COC(=O)N1CCCN(C(=O)NC2CCc3ccccc3C2)CC1 (centres undefined) | -2.418
c1ccc(-c2nc3c(c(NCCn4cccc4)n2)CCNCC3)nc1 | -2.581
Cc1ccsc1-c1nccn1CCN(C)S(C)(=O)=O | -5.374
Cn1nc(CNC(=O)c2ccc(Cl)cc2)c2c1CCOC2 | -28.17
CN(Cc1ccco1)C(=O)C1CSCN1C(=O)c1cccnc1 (centres undefined) | 0.06211
CCCn1cnnc1CNC1CCSC1 (centres undefined) | 5.781
Cc1ccc(-c2noc(C(C)NS(C)(=O)=O)n2)cc1 (centres undefined) | 98.3
COc1ccc(CN(Cc2cnn(C)c2)CC(C)C)cn1 | -28.68
COCc1cn(C2CCN(Cc3ccc(Cl)s3)CC2)nn1 | 0.9369
O=C(NCCc1ccccc1Cl)NCC1(O)CCSC1 (centres undefined) | 5.482
CNC(=O)[C@@H]1C[C@@H](n2cc(-c3ccc(CN4CC=CC4)cc3)nn2)CN1 | 109.8
CCc1nc2n(n1)CC(NCc1cnn(Cc3ccccc3)c1)CC2 (centres undefined) | 87.86
COc1ccc2c(=O)n(CC3CC3)ccc2c1OC | 8.638
COCCN(C(=O)c1ccn(-c2ccc(OC)cc2)n1)C(C)C(N)=O (centres undefined) | 143
CN(Cc1ccccc1OC(F)(F)F)C(=O)C1CCCN(C(N)=O)C1 (centres undefined) | 15.24
Cc1cnc(CCNC(=O)NCCOc2ncccc2Cl)s1 | -4.9
CN1CCN(CC2CC2)C(=O)c2cnc(N3CCOCC3)nc21 | 128
CC(C)(C)SCCCC(=O)N1CCC(Nc2cccnn2)CC1 | -0.09307
CN(C)[C@@H]1CCN(S(=O)(=O)C2CC2)[C@H]1Cc1ccccc1.O=C(O)C(F)(F)F | 106
CNC(=O)Cc1ccccc1NC(=O)C1CCN(C2CCCCC2)C1 (centres undefined) | -1.289

SMILES | Percent Effect [%]
OC[C@@H](O)CN(CCC(F)(F)F)c1ncc(Br)cn1 | 8.436
O=c1[nH]cnc2c1CCN(S(=O)(=O)c1cccc(OC(F)(F)F)c1)C2 | 122.9
O=C(c1cccc(F)c1)N1C[C@H]2CCCC(OCc3cccnc3)[C@H]2C1 (some centres undefined) | 7.164
CCOc1cc(C(=O)NS(=O)(=O)c2cccc(C#N)c2)ccc1OC | 121
COc1ccccc1[C@@H]1CN(Cc2ccc3nsnc3c2)C[C@H]1C(=O)O | -7.505
CN(C)C(=O)N1CCC[C@]2(C(=O)N(C)C)CN(c3ccccn3)C[C@@H]2C1.O=C(O)C(F)(F)F | 123.8
CCc1c(C(=O)N2CCN(C)[C@@H]3CS(=O)(=O)C[C@@H]32)[nH]c2ccccc12 | -4.01
CC(C)Nc1ncccc1C(=O)NCc1ccnn1C | -5.174
Cc1nc(N2C[C@@H](CN3CCCN(C)CC3)[C@@H](CO)C2)c2sccc2n1 | 6.466
CC(C)Cc1cc(CNC(=O)C2CCCN(Cc3ccco3)C2)no1 (centres undefined) | -2.049
O=C(CNCC1(O)CCCN(Cc2cccc(F)c2F)C1=O)NC1CC1 (centres undefined) | -1.283
CCN1N=C(C(=O)N2CCCC(c3nc(C)cs3)C2)CCC1=O (centres undefined) | 85.99
Cc1cc(C2CCCN(C(=O)COc3cccc(F)c3)C2)n[nH]1 (centres undefined) | -5.532
Cc1cccc(CN2CCCC(O)(CNCCc3c[nH]cn3)C2=O)c1 (centres undefined) | 23.49
Cc1ncccc1C(=O)Nc1cccc(Cn2ccccc2=O)c1 | 100.7
COCCC1(CNC(=O)NCC2CCCN(C)C2)CCCC1 (centres undefined) | 2.707
CN(C)c1ncc(-c2cc(C(=O)N3CCCC3)n(CC3CC3)c2)cn1 | 121.7
COCc1nc2ncc3c(=O)n(-c4ccccc4OC)ccc3n2n1 | 126.9
CCn1ncc(CN2CCc3nc(-c4cccnc4)nc(O)c3C2)c1C | 89.32
Cc1nc2n(n1)CC(NCCCc1nc(-c3cccs3)no1)CC2 (centres undefined) | -18.09
Cc1cc(F)ccc1C(=O)N1C[C@@H]2COC[C@]2(CN(C)C)C1.O=C(O)C(F)(F)F | -5.19
O=C(C1CCCCC1)N1CCC(c2n[nH]c3nccnc23)CC1 | 126.4

SMILES | Percent Effect [%]
Cc1nccn1CCC1CCCCN1Cc1ccc(O)cc1Cl (centres undefined) | -13.87
Cc1cc(CNC(=O)CC2CCN(C(C)C)CC2)n(C)n1 | -16.42
CC(=O)N(Cc1noc(C2CC2)n1)C1CCN(CC(=O)NC2CC2)C1 (centres undefined) | 124.3
O=C(NCc1cccs1)C1CN(C(=O)c2cccs2)CC12CCOCC2 (centres undefined) | -10.89
Cc1cnn(CC2CCCN2C(=O)c2cc(O)nc3ccccc23)c1 (centres undefined) | 145.5
CC(C)n1c(=O)c2sccc2n(CC(=O)Nc2cccc(Cl)c2)c1=O | 121.3
CN1CCC(Cc2nc(-c3cnccn3)n(C3CCS(=O)(=O)C3)n2)CC1 (centres undefined) | -23.71
O=c1c(-c2ccnc(N3CCC[C@H]3CO)n2)cnc2sccn12 | 102.3
CCS(=O)(=O)N1CCC2(CCC(N3CCCC3)c3ccccc32)CC1.O=C(O)C(F)(F)F (centres undefined) | 6.992
Cn1cc(CNc2ccc(CCO)cc2)c(-c2ccncc2)n1 | 4.489
Cc1noc(C)c1CCC(=O)N[C@@H]1CCC[C@@H](Oc2cccnc2)[C@@H]1O | 114.3
Cc1csc(N2CCN(C(=O)CCc3nccs3)CC2)n1 | 0.8841
CC(C)CNC(=O)CNC(=O)NCC(O)c1ccc2ccccc2c1 (centres undefined) | 1.707
COc1ccccc1OCc1cc(C(=O)N2CCC(NC(C)=O)C2)n[nH]1 (centres undefined) | -14.62
COc1ccc(CN2CC[C@@]3(O)CCCC[C@H]3C2)cc1C(=O)O | -6.5
CSc1ccc(CNC2(c3ccc(F)cc3)CCOCC2)cc1 | -10.48
CCc1nnsc1C(=O)NCc1c(C)nn(CCOC)c1C | 22.53
COc1nc2c(cc1C(=O)NCCc1nc3ccccc3s1)CCC2 | -9.25
Fc1ccc2nc([C@H]3CCNC3)[nH]c2c1 | -0.4881
CN(C)C(CNC(=O)N(Cc1ccco1)C1CC1)c1cccs1 (centres undefined) | 11.82
Cc1cncc(C2CCCN(CC3CCC3)C2)n1 (centres undefined) | 105.7
CCc1nnsc1C(=O)N1CCOC(c2nc(C(C)C)n[nH]2)C1 (centres undefined) | 112.8

SMILES | Percent Effect [%]
CC(C)c1nccn1-c1cncc(C2CCCN(C3CCCCC3)C2)n1 (centres undefined) | 98.48
N#CC1(NC(=O)c2nccc3ccccc23)CCC1 | 2.644
O=C(c1cc(COc2ccc3c(c2)OCO3)[nH]n1)N1CCCCO1 | 18.38
NS(=O)(=O)N1CCC(CSc2ccccc2)C1 (centres undefined) | -8.118
Cc1nnc(N2C[C@@H]3CCCO[C@@H]3[C@H](N3CCCC3=O)C2)s1.O=C(O)C(F)(F)F | -2.907
CN(Cc1nnc(C2CC2)o1)C(c1ccc(F)cc1)c1cccnc1 (centres undefined) | 14.1
CS(=O)(=O)N1Cc2cnn(CC3CC3)c2C(COCC2CC2)C1.O=C(O)C(F)(F)F (centres undefined) | -10.17
Cc1nnc2n1CCN(C(=O)c1cc(Cl)c(Cl)n1C)C2 | -5.044
Cc1nn(C)c(C)c1CCC(=O)NCc1cccnc1OC1CCCC1 | 8.443
CCc1ccc(CN(C)c2ccc(-c3nc(COC)no3)cn2)nc1 | -21.07
CN1CC[C@]2(CN(C(=O)c3ccc[nH]3)C[C@H]2c2ccccc2)C1=O | -8.445
O=C1NCC2(CCCN(Cc3ccccc3F)C2)Oc2ccccc21 (centres undefined) | -7.876
Cc1ccc(C(=O)NCCC2CCN(C)CC2)cc1N(C)S(C)(=O)=O | -13.52
CCc1[nH]ncc1C(=O)N1CCCC(n2nc(C)nc2C)C1 (centres undefined) | -3.385
CCN(CC)c1nc2sc(C(=O)NC(C)(C)C(=O)OC)cc2s1 | 3.402
Cn1cc(C[C@H]2[C@H](N3CCOCC3)CCN2c2ncc(F)cn2)cn1.O=C(O)C(F)(F)F | -13.6
Fc1ccccc1CC1CCN(Cc2cscn2)CC1 | 12.39
CNC(=O)CN1C(=O)CCC12CCCN(CCc1ccccc1)C2 (centres undefined) | -21.16
CC(C)NC(=O)C1c2c(ncn2C(C)C)CCN1Cc1ccccc1.O=C(O)C(F)(F)F (centres undefined) | -4.449
Cc1noc(C)c1CNC(C(=O)N1CCOCC1)C(C)C (centres undefined) | 6.768
Cn1cc(S(=O)(=O)NC(CO)Cc2c[nH]c3ccccc23)cn1 (centres undefined) | -17.12

— ChEMBL document CHEMBL3988442, “University of Dundee, Small-Polar-MMV Screening Library” (2021)
